Structures are written as SMILES. Results filed as inconclusive are left out. A call without a number means that no potency is given here. The source made the active and inactive calls. The call rests on the fitted dose curve; in most records, active means well fitted cell-killing curve with a large enough effect; inconclusive means small, poorly fitted or top-dose-only effect, or effect the other way; inactive means no such curve, though single readings can be large or run the other way.
Potency means the concentration at half of the fitted maximal effect.

This assay in a line: Quantitative High-Throughput drug screen in 47 multiple myeloma cell lines against the NCATS MIPE library collection: KMS28BM_JCRB cell viability assay (AID 1919874). Further: nearly all actives have a fitted effect of over 35% in size. As to conditions: CellTiter-Glo ATP, 48 h; series mostly up to 45.8 µM. The gist of the method:
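Viability after 48 h drug exposure was measured as ATP-dependent luminescence. Cells, 500 per well, sat at 37 °C under 5% CO2; DMSO wells set 100%, media-only wells 0%.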
On the technique in general: ATP-based viability assays read luminescence as a measure of living cells.
Take `C#CCN(C)CC1=Cc2ccccc2Oc2ccccc21`: the Potency result is “inactive”.
Under `OC[C@H]1O[C@@H](Oc2ccc(O)cc2)[C@H](O)[C@@H](O)[C@H]1O` stands “inactive”; under `CCNC(=O)CCCC=CC[C@@H]1[C@H](C=CC(O)CCc2ccccc2)[C@@H](O)C[C@@H]1O` (stereo partly specified), 3.32 µM (active).
In the case of `N#CC(c1ccc(Cl)cc1)c1c(Cl)cc(-n2ncc(=O)[nH]c2=O)cc1Cl` (stereo unspecified) it was “inactive”.
In the case of `O=C(CC12CC3CC(CC(C3)C1)C2)Nc1cccc2nc(NCCNCCO)ccc12` it was 23.5 µM (active); in that of `N=C1SC(=Cc2ccc(-c3ccc4c(c3)C(=O)NC4=O)o2)C(=O)N1c1ccc(Br)cc1`, “inactive”.
Turning to `c1ccc(CNc2nc(N3CCOc4ccccc43)nc3c2CCCC3)cc1`, the Potency entry was “inactive”.
In the case of `NC(=O)c1noc([C@H](CCCC2CCCCC2)CC(=O)NO)n1` it was “inactive”; in that of `CNC1CCC(N(Cc2cccc(-c3ccncc3)c2)C(=O)c2sc3ccccc3c2Cl)CC1` (stereo unspecified), 18.7 µM (active).
In the case of `O=C1CCCC(=O)C1C(=O)c1ccc(C(F)(F)F)cc1[N+](=O)[O-]`, the Potency entry was “inactive”.
Under `CC(=O)OCC(=O)[C@@]12OC(C)(C)O[C@H]1C[C@H]1[C@@H]3C[C@H](F)C4=CC(=O)C=C[C@]4(C)[C@@]3(F)[C@@H](O)C[C@@]12C` stands “inactive”.

Values taken from PubChem BioAssay (NCATS).
